Compound activity from PubChem.
Sampled rows, rich in hits. Any-hit rate of the full collection: about 1.5%.
PLCg1 inh: blocks human PLC-gamma1 enzyme activity. 370,000 tested, 0.84% active. inhibition, % at 12.2 µM. purified PLC-gamma1, fluorogenic substrate, fluorescence; in the data active = inhibition above about 9.5%
PLCb3 inh: inhibitors of human phospholipase C beta3; Q01970; Purified PLC-beta3, fluorogenic substrate, fluorescence; inhibition, % at 12.2 µM; 370,000 tested, 0.18% active; in the data active = inhibition above about 11%;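 also: 0% = median of compound wells on plate and 100% = full blocker control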
sPLA2-III inh: Inhibits HGIII-sPLA2 liposome hydrolysis, primary screen. Q9NZ20. QFRET BODIPY PC-A2 liposome hydrolysis, fluorescence. inhibition, % at 12.2 µM. 370,000 tested, 0.56% active;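 active = inhibition above mean plus 3 SD of compounds lying within the high and low control bounds, cut at about 19% in these data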;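 also: 0% = median of test compound wells and 100% = no enzyme DMSO wells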
DAGLB inh: blocks human DAGLB lipase activity. AID 504411. HEK293T DAGLB membrane lysate, EnzChek fluorogenic substrate. inhibition, % at 5.17 µM. 340,000 tested, 0.059% active. Q8NCG7; in the data active = inhibition above about 34%;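 also: 0% = enzyme with vehicle and 100% = wells lacking enzyme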
Target sequence (Q8NCG7 whole entry, looked up): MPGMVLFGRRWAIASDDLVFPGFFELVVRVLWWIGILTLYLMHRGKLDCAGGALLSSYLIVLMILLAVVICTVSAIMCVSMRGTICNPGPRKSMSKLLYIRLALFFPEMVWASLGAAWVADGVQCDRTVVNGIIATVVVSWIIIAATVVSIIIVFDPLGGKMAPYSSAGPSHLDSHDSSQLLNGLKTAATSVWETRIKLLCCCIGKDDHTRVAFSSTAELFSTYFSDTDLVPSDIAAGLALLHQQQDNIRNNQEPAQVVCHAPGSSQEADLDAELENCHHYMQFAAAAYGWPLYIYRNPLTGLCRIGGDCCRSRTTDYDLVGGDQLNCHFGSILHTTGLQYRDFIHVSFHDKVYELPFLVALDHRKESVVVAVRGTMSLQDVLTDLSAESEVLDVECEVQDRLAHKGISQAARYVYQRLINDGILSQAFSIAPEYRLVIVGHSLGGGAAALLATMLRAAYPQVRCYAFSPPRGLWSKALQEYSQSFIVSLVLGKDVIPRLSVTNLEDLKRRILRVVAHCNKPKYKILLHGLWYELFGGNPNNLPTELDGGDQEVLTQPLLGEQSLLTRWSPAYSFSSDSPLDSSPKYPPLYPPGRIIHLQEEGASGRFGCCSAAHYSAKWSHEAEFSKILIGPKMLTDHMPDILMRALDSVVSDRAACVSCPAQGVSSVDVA
sPLA2 confirm: human GIII-sPLA2 inhibition, confirmation; recombinant hGIII-sPLA2, BODIPY PC-A2 QFRET fluorescence; inhibition, % at 12.2 µM; 2,000 tested, 34% active; shares compounds with sPLA2-III inh;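 active = mean inhibition across triplicates above the hit cutoff set in the earlier primary screen, cut at about 19% in these data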;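 also: 0% = enzyme with DMSO and 100% = DMSO wells lacking enzyme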
BODIPY interf: optically interferes with 535nm fluorescence in sPLA2 counter-screen. inhibition, % at 12.2 µM. 2,000 tested, 8.5% active. shares compounds with sPLA2-III inh. BODIPY FL product fluorescence interference, QFRET;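 active = average inhibition above the solvent-only control mean plus 3 SD, cut at about 6% in these data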;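 also: 0% = DMSO with substrate plus product and 100% = DMSO with substrate alone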
BODIPY interf DR: 535nm optical interference dose response, HGIII-sPLA2 counter-screen; IC50, µM; 240 tested, under 10 active; shares compounds with sPLA2-III inh; BODIPY FL product fluorescence interference, cell-free;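 active = IC50 at or below 10 µM; inactive = IC50 above 10 µM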
An asterisk follows results filed as active; i = inactive; . = no result given.

SMILES	PLCg1 inh	PLCb3 inh	sPLA2-III inh	DAGLB inh	sPLA2 confirm	BODIPY interf	others
CCC(Nc1ccc(OC)cc1)C(=O)N/N=C/c1ccc([N+](=O)[O-])cc1 (stereo not drawn)	-0.1	1.5	20.2*	0.4	16.4	-5.1
O=C(CCn1nnc2ccccc21)N1CCN(c2ccccc2F)CC1	0.6	-0.7	12.4	.	.	.
N#CCCN1CCCc2cc(N=Nc3ccc(C(F)(F)F)cc3)ccc21	8.2	-8.0	23.1*	.	24.2*	8.4*
CCNC(=S)NNC(=S)NCc1ccccc1	2.3	2.7	21.2*	-0.5	39.2*	-2.8	BODIPY interf DR=>122
O=c1cc(CCc2ccccc2)[nH]c(=O)[nH]1	1.7	-0.7	5.6	.	.	.
O=C(c1cc(-c2ccccc2)nn1-c1ccccc1)N1CCN(S(=O)(=O)c2ccc(F)cc2)CC1	7.1	-11.3	8.2	-0.5	.	.
N#Cc1c(-c2cccs2)cc(C2CC2)nc1SCC(N)=O	-0.8	-4.7	35.1*	-2.7	12.4	-1.8
Cc1cccc(N2CCN(S(=O)(=O)c3c(C)noc3/C=C/N(C)C)CC2)c1C	-2.8	-11.4	27.1*	2.0	23.7*	-4.9
O=C(CSc1nc2ccccc2s1)NNC(=S)Nc1ccc(Cl)cc1	-6.9	-3.9	25.6*	4.4	6.8	3.1
CCn1c(NC(=O)C2CCCCC2)nc2ccccc21	-0.3	-0.9	1.9	0.4	.	.
CC(=O)C1C(c2ccc(C)cc2)c2c(n[nH]c2C)CC1(C)O (stereo not drawn)	3.8	3.9	-1.4	-0.3	.	.
COc1ccc(S[C@]2(C(=O)N(C)C)CC(=O)N(C(=O)CCc3ccccc3)[C@@H]2c2ccc(OC)cc2)cc1	4.6	1.4	-0.1	.	.	.
CCCCNC(=O)c1c(N)[nH]c(C(=O)c2ccccc2)c1-c1ccccn1	-1.1	-1.6	19.3*	.	8.9	-8.6
CSc1cccc(NC(N)=S)c1	-2.9	-2.0	19.7*	-1.4	18.1	-6.8
COC(=O)[C@]12C[C@H](CC(=O)NCc3cccc4ccccc34)C(=O)N(Cc3cccc4ccccc34)C1=C[C@H](C(C)C)O[C@@H]2C1CC1	2.5	-0.7	-11.3	.	.	.
C=CCn1c(CSc2ccc(C)cc2)n[nH]c1=S	-0.9	-5.0	22.1*	1.9	24.7*	3.0
COc1cc(C(=O)Nc2cccc(-c3nc4cc(C)ccc4o3)c2)cc(OC)c1OC	-89.9	-4.3	19.3*	0.8	-16.6	-23.9
S=c1[nH]cc(Cc2ccccc2)s1	0.9	3.7	38.1*	-0.3	27.1*	-2.3
Cc1cc(C)c2nc(NNC(=O)c3cc(-c4cccs4)nc4ccccc34)sc2c1	-72.3	-94.1	36.8*	2.5	33.6*	0.0	BODIPY interf DR=>122
Cc1ccc(S(=O)(=O)Nc2ccc(NC(=O)CN3CCCCC3)cc2)cc1	-1.5	0.4	-19.0	-4.9	.	.
Nc1ccc2nc(-c3ccc(N)c(Cl)c3)[nH]c2c1	i	i	20.7*	6.8	9.2	-0.1
CCCCCCN1CCS(=O)(=O)N(Cc2ccc(F)cc2)C(C(=O)OC)C1 (stereo not drawn)	0.7	-3.5	11.2	.	.	.
O=S(=O)(NNc1ccc(Cl)nn1)c1ccc(F)cc1	1.1	3.4	19.2*	-1.7	15.1	8.3*
CCn1c(/C=C/c2ccccc2C)nc2ccccc2c1=O	-11.9	-29.8	6.2	-4.9	.	.
c1ccc2c(c1)CC1(CCCC1)n1nnnc1-2	3.5	1.7	0.9	0.9	.	.
SMILES	PLCg1 inh	PLCb3 inh	sPLA2-III inh	DAGLB inh	sPLA2 confirm	BODIPY interf	others
COc1cc(C(NC(=O)C(F)(F)F)C2CCCC=C2c2ccccc2)cc(OC)c1OC (stereo not drawn)	2.6	-5.7	7.6	.	.	.
COc1ccc(S[C@]2(C(=O)N3CCOCC3)CC(=O)N(P(=O)(OC)OC)[C@@H]2c2ccc(OC)cc2)cc1	-0.4	-1.1	4.9	.	.	.
COC(=O)[C@H](CC(C)C)N(Cc1cn(CC2CCCCC2)nn1)S(=O)(=O)c1ccc(F)cc1Br	5.5	1.8	3.9	.	.	.
Cc1ccc2[nH]c(-c3cccc(N)c3)cc2c1	-24.5	-26.4	25.0*	1.1	4.4	4.2
O=C(/C=C/c1ccc([N+](=O)[O-])cc1)NCc1cccnc1	1.8	3.2	-5.4	0.8	.	.
Nc1[nH]c(C(=O)c2ccccc2)c(-c2ccc(F)cc2)c1C(=O)NCc1ccccc1	3.3	-0.7	0.3	.	.	.
Cc1cccc(NC(=O)CN2CCN(C(=O)C3CCC3)CC2)c1C	-3.9	-3.0	20.7*	-1.1	-6.9	-4.8
CCCCNC(=O)NS(=O)(=O)c1ccc(NC(=O)CSc2ncnc3scc(-c4ccc(C)cc4)c23)cc1	-1.9	-5.1	-56.8	.	.	.
CCN(CC)S(=O)(=O)c1ccc(C(=O)Oc2coc(CSc3nc(C)cc(C)n3)cc2=O)cc1	2.1	-1.2	20.6*	-0.6	-28.9	-28.7
O=C(Nc1ccc(Cl)cc1Cl)NC1CCN(S(=O)(=O)c2ccc(F)cc2)CC1	1.6	-1.1	20.8*	-4.9	-26.4	-2.9
O=C(NNC(=S)NC1CCCCC1)c1ccccc1Br	-0.6	-6.0	21.3*	-1.2	29.3*	-2.8	BODIPY interf DR=>122
CC(=O)N(C)c1ccc(N=Nc2c(C)[nH]n(-c3ccccc3)c2=O)cc1	3.8	-2.3	-4.1	-23.1	.	.
CN1Cc2nnn(Cc3ccccc3)c2-c2cc(F)ccc2S1(=O)=O	-2.6	-0.5	4.7	.	.	.
CCC[C@H]1[C@@H](NC(=O)c2ccc(C)cc2)CC[C@@]23CCCN2C(=O)CCC[C@@H]13	-1.7	-2.0	2.4	.	.	.
COc1ccc(C(=O)NC(=S)Nc2ccc(N3CCN(C(C)=O)CC3)cc2)cc1[N+](=O)[O-]	-1.9	-5.1	20.6*	3.2	9.7	-18.1
CC(C)(C)c1ccc(C(=O)Nc2cccc3ncccc23)cc1	-15.2	-29.8	2.6	-3.7	.	.
Cc1cc(NS(C)(=O)=O)c(=O)n(Cc2cccc(C(F)(F)F)c2)c1	-3.7	-8.8	21.3*	2.3	17.3	-6.6
CCOC(=O)c1sc(NC(C)=O)nc1C	-0.8	-0.9	22.7*	0.2	2.8	-8.1
CCNC(=S)NNc1nnc(-c2ccccc2)c(-c2ccccc2)n1	0.1	-4.6	24.2*	2.2	50.4*	0.3	BODIPY interf DR=>122
CC(NC(=O)CN1CCOCC1)c1ccc(F)cc1 (stereo not drawn)	-0.8	-2.6	20.6*	-0.9	-5.1	-5.0
COc1cccc(C(=O)n2ccc3ccc(-c4ccc5ccn(Cc6ccc(C#N)cc6)c5c4)cc32)c1	-74.4	-89.0	1.3	.	.	.
O=C(NNC(=S)Nc1ccc(Br)cc1)c1ccccc1Br	-0.9	-6.0	34.9*	4.9	26.4*	8.2*
COc1ccc2c(c1)CCCN2C(=O)C1CCCN(S(=O)(=O)c2cccc3ccccc23)C1 (stereo not drawn)	1.8	-1.4	-11.5	.	.	.
COc1cccc([C@@H]2NC(=O)C/C=C/[C@H](C)[C@H](c3cccc(OC)c3)NC(=O)C/C=C/[C@@H]2C)c1	-0.4	1.6	-1.2	.	.	.
C/C(=N\Nc1ncc(Cl)cc1Cl)c1ccc2c(c1)OCO2	0.1	-9.0	19.7*	-3.8	3.9	-4.6
FC(F)(F)c1cccc(CC2CN(Cc3ccccc3)Cc3ccccc3N2c2cc(Cl)cc(Cl)c2)c1 (stereo not drawn)	-34.7	-42.3	27.0*	-19.0	-4.0	3.2
